Screen size: about 380,000 compounds; about 4,000 (1.1%) were called active. About 3% were inconclusive and are not listed. The entries come from a sample that favours actives as a whole. Values without a mark were called inactive. Calls come from the whole dose curve; as a rule, active = well fitted activation curve with a large enough effect; inconclusive = small, poorly fitted or top-dose-only effect; inactive = no such curve, though single readings can be large or run the other way.
assay: qHTS Assay to Identify Small Molecule Activators of BRCA1 Expression; conditions: MCF7-BRCA1-FFLuc reporter, luminescence, 48 h; series mostly up to 46.1 µM; activation: at the top concentration; note: nearly all actives have a fitted effect of over 80% in size
Summary of the method: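 Activators of BRCA1 expression were detected as increased firefly luciferase luminescence in engineered MCF7 cells after 48 h compound incubation. Signals were scaled to genistein 10 microM as full activation.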
Potency is the fitted concentration of half-maximal effect.

SMILES | activation [%] | Potency
COc1ccc(C(=O)CSc2nnnn2C)c(OC)c1 | -6.19 | –
COc1cccc(Nc2nc(N)c([N+](=O)[O-])c(NCc3ccco3)n2)c1 | 0.078 | –
COc1cc2[nH]c(O)c(C=O)c2cc1OC | 1.23 | –
CC(C)N(Cc1nnc(-c2ccc(Cl)cc2)o1)C(=O)C1=COCCO1 | 27 | –
CC(O)c1ccc(OCCN(C)c2ccccn2)cc1 (stereo unspecified) | – | 11.2 µM (active)
CC(C)CNC(=S)Nc1ccc(F)cc1 | – | 10 µM (active)
CC(=O)c1ccc[n+](C(C)CCC(C)[n+]2cccc(C(C)=O)c2)c1 (stereo unspecified) | 16.4 | –
CN(C)Cc1cn(-c2ccccc2)nc1-c1ccccc1 | 14.5 | –
CN(C(=O)CSc1nc2ccc(NC(=O)COc3ccccc3)cc2s1)c1ccccc1 | -4.92 | –
CCc1nnc(NC(=O)[C@@H](NC(=O)c2cccc(C)c2)C(C)C)s1 | -10.7 | –
O=C(NC1CCCC1)c1cc(-c2ccccc2)on1 | 3.84 | –
Cc1cccc(N2O[C@H]3C=CC2CCCC3)n1 | 8.96 | –
Nc1[nH][nH]c(=O)c1N=Nc1ccc2c(c1)OCO2 | – | 12.6 µM (active)
O=C(CCCCn1c(=O)c2ccccc2n(CC(=O)Nc2cccc(C(F)(F)F)c2)c1=O)NCc1ccc2c(c1)OCO2 | 4.95 | –
CC(C)(C)C(=O)Nc1cccc(-c2ccc[nH]2)n1 | 14.2 | –
C=COC(=O)N1CCN(/[N+]([O-])=N/Oc2ccc([N+](=O)[O-])cc2[N+](=O)[O-])CC1 | -34.6 | –
COc1ccc(-c2cc(-c3ccc(F)cc3)nc3c2COc2ccccc2-3)cc1 | 11.9 | –
O=S(=O)(c1ccc(C2CCCCC2)cc1)N1CCN(c2ccc(Cl)c(Cl)c2)CC1 | 3.15 | –
CCOC(=O)Cc1ccc(NC(=O)Nc2c[nH]c(=O)[nH]c2=O)cc1 | 9.34 | –
COc1ccc2c(c1)c(=O)c(S(=O)(=O)c1ccc(F)cc1)cn2CC(=O)Nc1ccc(C)cc1C | -0.838 | –
Cc1ccc(S(=O)(=O)c2nc(NCCCn3ccnc3)sc2Cl)cc1 | -18.5 | –
Cc1sc2ncn(CC(=O)N3CCN(c4ccc(F)cc4)CC3)c(=O)c2c1S(=O)(=O)N1CCN(c2ncccn2)CC1 | -7.16 | –
O=C(NCC12CC3CC(CC(C3)C1)C2)c1cc2nc(-c3ccccc3)cc(C(F)(F)F)n2n1 | 4.13 | –

SMILES | activation [%] | Potency
CCOCCc1nn2c(=O)cc(COC(=O)CNC(=O)c3ccc(C(C)(C)C)cc3)nc2s1 | 6.51 | –
O=C(NC1=NCCS1)c1ccc(Cl)s1 | – | 5.62 µM (active)
CCCCCn1c(=O)[nH]c2cc(C(=O)Nc3ccc(F)cc3)ccc2c1=O | 0 | –
Cc1cc(C)cc(NC(=O)Cn2c(=O)c3ccccc3n3nncc23)c1 | 7.25 | –
CCOC(=O)c1ccc(NC(=O)C2CC(=O)NC(=Nc3ccc(C)c(C)c3)S2)cc1 (stereo unspecified) | 2.36 | –
O=C(COc1ccccc1F)OCc1cc(=O)n2nc(C3CCCCC3)sc2n1 | 8.78 | –
COCc1cc(C)n(CC(=O)NCC2CCCO2)c(=O)c1C#N (stereo unspecified) | -1.54 | –
CC(Sc1nncn1C)C(=O)NCCC1=CCCCC1 (stereo unspecified) | -7.87 | –
CC(C)(C)OC(=O)NCCCCCC(=O)N/N=C/c1coc2ccccc2c1=O | – | 11.2 µM (active)
CCC(=O)c1c[nH]c(C(=O)NCC2CCCO2)c1 (stereo unspecified) | -7.15 | –
CCCCNC(=O)c1ccc2c(c1)NC(=O)C(C(C)C)N2 (stereo unspecified) | -10.7 | –
Cn1c(SCC(=O)N2CCCC2)nnc1-c1cccs1 | 12.3 | –
CSCCC(NC(=O)c1ccco1)C(=O)Nc1cc(C)ccn1 (stereo unspecified) | -7.71 | –
O=C(NC1CCCC1)C(=O)c1c[nH]c2ccccc12 | – | 11.2 µM (active)
CN(C)c1ccc(/C=C/c2sc3ccccc3[n+]2C)cc1 | -43.7 | –
N#Cc1cccc(CSc2ncnc(N)n2)c1 | -4.83 | –
COc1ccc(N=Cc2c(O)[nH]c3ccccc23)cc1OC | – | 3.16 µM (active)
N#CC(=C1CCCC1)c1nc(-c2ccc(Cl)cc2)cs1 | – | 6.31 µM (active)
c1ccc(-c2c[nH]c(-c3ccccc3)c2)cc1 | 41.4 | –
Cc1cccc(NC(=O)c2nnn(CC(=O)Nc3ccc(C(C)C)cc3)c2N)c1C | 72.2 | –
Cc1ccc(C=O)cc1Cl | 18.6 | –
COc1ccc(N=C(C)c2sc3ccccc3c2O)cc1 | – | 5.01 µM (active)
CCN1C(=O)/C(=C2\SC(N3CCCCC3)=NC2=O)c2ccccc21 | – | 10 µM (active)

SMILES | activation [%] | Potency
COCCNC(=O)c1ccc2c(c1)N=C(C)c1cc(C)ccc1S2 | -66.9 | –
O=C(NCCCc1ccccc1)c1cc(COc2c(F)cccc2F)on1 | – | 12.6 µM (active)
Cn1cccc1C(=O)Nc1nccs1 | 55 | –
Cc1cc(C(=O)Nc2nnc(C3CC3)s2)c(C)s1 | – | 3.55 µM (active)
CCc1ccccc1NS(=O)(=O)c1ccc2nc(-c3ccccc3)[nH]c2c1 | -11.7 | –
Cc1ccc2c(Cl)c(C(=O)NCCCn3ccnc3)sc2c1 | -2.83 | –
O=C(Nc1cccnc1Cl)c1cc(-c2ccccc2O)on1 | – | 8.91 µM (active)
CCCCOC(=O)CSc1ncnc2sc3c(c12)CCC(C)C3 (stereo unspecified) | 2.09 | –
CC(=O)NN=C(C)c1ccc(NC(=O)C2CC2)cc1 | 13.3 | –
Cc1ccc(CSc2nnc(-c3cnccn3)n2C)cc1 | 0 | –
CC(C)CNC(=S)NC(=O)c1ccc(Cl)cc1 | – | 10 µM (active)
O=C(CSc1nc2ccccc2o1)N1CCN(c2ccccc2)CC1 | -2.33 | –
CC1CCN(CC(=O)c2c[nH]c3ccccc23)CC1 | 6.76 | –
CCOC(=O)c1oc2ccc(S(=O)(=O)n3nc(-c4ccccc4OC)cc3N)cc2c1C | 4.41 | –
CCn1nnnc1SCC(=O)Nc1ccc(N(C)C)cc1 | 70.3 | –
COc1ccc(/C=C/C(=O)Nc2ccc(C34CC5CC(CC(O)(C5)C3)C4)cc2)cc1OC | -26.3 | –
COC(=O)c1ccc(/C=C/c2c(-c3ccc(OC)cc3)sc3ccccc23)cc1 | -41.1 | –
Cc1ccc(NC(=O)C(c2ccccc2)N2CCN(C(=O)c3ccco3)CC2)cc1 (stereo unspecified) | 4.49 | –
CC(OC(=O)CNC(=O)c1ccc(Cl)c([N+](=O)[O-])c1)C(=O)NCc1ccco1 (stereo unspecified) | -3 | –
C=C1C=C(C)n2ncc(C(=O)Nc3ccccc3O)c2N1 | -24.1 | –
CCCOC1CCCN(C(=O)c2cc(COc3cncc(Cl)c3)on2)C1 (stereo unspecified) | – | 5.62 µM (active)
Cc1cc(NC(=O)c2ccc(-c3ccc(Cl)cc3)o2)cc(-c2nc3ncccc3o2)c1O | 16.6 | –
O=C(NCCc1cccc(F)c1)C1CCCN(c2nc3ccccc3s2)C1 (stereo unspecified) | -15.9 | –

SMILES | activation [%] | Potency
Cc1cc(C(=O)NCCc2ccc(Cl)cc2)c(C)o1 | – | 8.91 µM (active)
O=C(Cc1c[nH]c2ccccc12)N/N=C/c1cccc(F)c1 | -8.13 | –
COc1ccc(CCn2c3c(c(=O)[nH]c2=S)CN(C(C)C)CN3)cc1OC | -12.2 | –
CCc1ccc(C(=O)COC(=O)c2ccco2)cc1 | 55.8 | –
O=C(CC1Oc2ccccc2NC1=O)NCc1ccc(F)cc1 (stereo unspecified) | 12.5 | –
CCOc1cc(NC(=O)Nc2ccccc2)c(OCC)cc1NC(=O)CC | -19.8 | –
COc1ccc(CNc2nc(-c3ccccc3)nn2C(=O)c2ccccc2OC)cc1 | 65.4 | –
O=c1cc(COc2cccc(C(F)(F)F)c2)nc2sc3c(n12)CCCC3 | 22.3 | –
COc1ccc(-c2nc3nc(C)cc(C)n3c2Nc2c(C)cccc2C)cc1 | -20.3 | –
Cc1ccnc(NC(=O)c2ccc(NC(=O)c3ccco3)cc2)c1 | – | 11.2 µM (active)
COc1cccc(NC(=O)CN(C)C(C)C(=O)Nc2ccc(C#N)cc2)c1 (stereo unspecified) | -16.1 | –
CCn1cc(C(=O)N(C)Cc2ccccc2)c(=O)c2cc(S(=O)(=O)N3CCCCCC3)ccc21 | -20.1 | –
COc1ccc2[nH]cc(CCN3C(=O)c4ccc(C(=O)O)cc4C3=O)c2c1 | – | 10 µM (active)
CCn1nc(C)c(/C=N/NC(=O)Cc2ccc(Cl)cc2)c1C | – | 7.94 µM (active)
COc1cc2nc(SCc3ccc(F)cc3)n3nc(CCn4c(C)nc5ccccc54)nc3c2cc1OC | 9.42 | –
COC(=O)c1ccc(CSc2nncn2N)cc1 | 4.18 | –
CC1(C)CCc2cc(S(=O)(=O)N3CCN(c4nc(-c5cccs5)nc5ccccc45)CC3)ccc2O1 | 13.7 | –
COC(=O)C1=C(c2ccccc2)c2ccccc2S(=O)(=O)N1CC(=O)Nc1ccccc1C(F)(F)F | -3.16 | –
O=C(Nc1ccc(Cl)cc1)Nc1ccc(Oc2cccnc2)nc1 | 28.1 | –
O=C(CSc1ccccc1)Nc1nnc(/C=C/c2ccccc2)s1 | 70.1 | –
Cn1cccc1C(=O)OCC(=O)NCCc1ccccc1 | 62.9 | –
O=C(Nc1ccc([N+](=O)[O-])cc1)c1cnn2c1NC(=C1CC1)C=C2C(F)F | -12 | –
CN1CCC[C@@H]1CCO[C@](C)(c1ccccc1)c1ccc(Cl)cc1 | 0 | –

SMILES | activation [%] | Potency
COc1ccc(Cn2c(C(=O)O)c(CNCCc3cccs3)c3ccc(OC)cc32)cc1 | 0 | –
N#CC(=C1SC=CS1)c1nc(-c2ccccc2)cs1 | 0.115 | –
O=C(NCCc1ccccc1)Oc1ccc(Cl)cc1 | – | 12.6 µM (active)
Cc1nc(COc2cccc(Cl)c2)sc1C(=O)/C=C/N(C)C | 86 | –
CC(C)CNC(=O)C(=O)Nc1ccc(N(C)C)cc1 | – | 2.24 µM (active)
CN(CCC#N)c1ccc(C=O)cc1 | 1.33 | –
CC(C)(C)C1CCC(NC(=O)c2cnn3c2NC(=C2CC2)C=C3C(F)F)CC1 (stereo unspecified) | -51.7 | –
COC(=O)C1=C(C(=O)OC)[C@@H]2N(Cc3ccccc3)c3ccccc3[C@@]23C[C@@H](C(=O)OC)N(S(=O)(=O)c2ccc(C(F)(F)F)cc2)C3=N1 | -3.67 | –
COc1ccc(CNC(=O)c2cc3c(s2)-c2ccccc2OC3)cc1 | 18.4 | –
CCc1ccccc1NC(=O)c1cc(-c2ccc3c(c2)OCO3)on1 | 62.1 | –
Cc1ccc2c(c1)N(CC(=O)NCC1CCCO1)C(=O)CO2 (stereo unspecified) | 10.8 | –
Cc1ccccc1NC(=O)Cn1c(=O)n(CCc2ccccc2)c(=O)c2ccccc21 | -32.7 | –
Fc1cccc(Cl)c1COc1ccc(-c2nnco2)cc1 | 36.9 | –
CCCCNC(=O)CSc1nccn1Cc1ccccc1 | -5.11 | –
CC(=O)c1ccc(NC(=O)C2CCN(S(=O)(=O)c3c(C)noc3/C=C/c3ccc(C)cc3)CC2)cc1 | 13.2 | –
Cc1ccc(NC(=O)c2oc3ccccc3c2NC(=O)Cc2cccs2)cc1 | 15.5 | –
COC(=O)c1sccc1N/N=C(\C)c1ccc(F)c(Cl)c1 | -102 | –
O=C(NC(=S)Nc1ccc(Br)cc1F)C1CCCCC1 | 34.2 | –
CC(NC(=S)Nc1ccc(OC(F)F)cc1)c1ccc(F)cc1 (stereo unspecified) | -27.5 | –
